# Target: Interleukin-8 (IL8, CXCL8), C-terminal His-tagged (Homo sapiens, UniProt P10145 SEQ:1-72)
# Experiment: competition; competition TR-FRET; G18U
# Conditions: tags: C-terminal 6xHis (Sino Biological); ssRNA; 2'-F G, 2'-OMe A/C/U, 5' C6NH2, 3' idT
# Protocol: To better understand the sequence requirements and to confirm the stem structures of members of the Aptamer 3 family as determined from sequence covariation analysis from both the primary and secondary (degenerate) selections, a series of variants which included mutations and deletions to the predicted stems were synthesized and screened (Table 24). Activity of each of these variants were tested using a time resolved competition TR-FRET assay in which the labeled parent Aptamer 3 was competed with increasing concentrations of unlabeled variants for binding to IL8 (FIG. 14). Briefly, 2-fold dilutions of thermally equilibrated aptamers were made in TR-FRET Buffer (50 mM MOPS, pH 7.4, 125 mM NaCl, 5 mM KCl, 50 μM CHAPS, 0.1 mg/mL BSA, 1 mM CaCl₂, and 1 mM MgCl₂). 5 μL of aptamer or control solution was added to 5 μl mix of 10 nM C-terminal His-tagged-IL8, 60 nM ALEXA FLUOR® 647-labeled Aptamer, and 5 nM anti-His-Eu (Perkin Elmer) in a black wall low volume 384 well plate (Greiner). For control, 5 μl of 1000-fold excess of unlabeled parent aptamer or 5 μl TR-FRET buffer alone was added to the mix of ALEXA FLUOR® 647-labeled aptamer, His-IL8, and anti-His-Eu. The plate was covered with a plate seal and subsequently incubated in the dark for 1 hour at room temperature. The plate was read on a Biotek CYTATION™ 5 plate reader. […]
row,Sequence,binding signal
1,UGAUGACGGUAGAUUACUGGUAGAGUGACCGCAUCU,> 10 fold worse than Aptamer 3
